Laboratory results as given in PubChem BioAssay (EPA / NIEHS).
Some structures have more than one record in an assay (separate samples or runs), and their calls can disagree. The source made the active and inactive calls. Rule for the calls: active = hit-call score of the fitted dose curve at least 0.9, where 1 is the maximum; inactive = score below 0.9.

How the values were obtained:
[1] = CEETOX_H295R_OHPREG: CeeTox H295R High-throughput Steroidogenesis Assay for OH-Pregnenolone (OHPREG) (AID 2283434); settings: actives raise or lower the signal
Outline: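 Hormone levels in spent medium were measured by tandem mass spectrometry following liquid-liquid extraction. Cells (H295R) had been forskolin-stimulated (10 uM, 48 h) before a 48 h chemical exposure at 0.1% DMSO, with activity fitted in both directions against DMSO.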

[2] = CEETOX_H295R_OHPROG: CeeTox H295R High-throughput Steroidogenesis Assay for OH-Progesterone (OHPROG) (AID 2283435); settings: actives raise or lower the signal;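 for AC50: 17alpha-hydroxyprogesterone secreted into medium measured by HPLC-MS/MS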
Outline: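 Secreted 17alpha-hydroxyprogesterone is read by tandem MS from media of forskolin-primed H295R cells dosed with chemical for 48 h. Activity is fitted in both directions against DMSO baseline; cytotoxic concentrations are re-tested diluted.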

[3] = CEETOX_H295R_ESTRADIOL: CeeTox H295R High-throughput Steroidogenesis Assay for Estradiol (AID 2283440); settings: actives raise or lower the signal;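 note: estradiol secreted into medium quantified by LC-MS/MS after dansyl derivatisation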
Outline: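 H295R adrenocortical cells were prestimulated with 10 uM forskolin for 48 h, then exposed to test chemical in 0.1% DMSO for 48 h. Medium estradiol was extracted with MTBE, dansyl-derivatized and quantified by HPLC-MS/MS; bidirectional fit versus DMSO.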

[4] = CEETOX_H295R_ESTRONE: CeeTox H295R High-throughput Steroidogenesis Assay for Estrone (AID 2283441); settings: actives raise or lower the signal;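 note: estrone secreted into medium measured by LC-MS/MS after dansyl derivatization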
Outline: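 H295R cells; 48 h forskolin (10 uM) prestimulation; 48 h compound exposure, 0.1% DMSO final. Medium estrone: MTBE extraction, dansyl derivatization, HPLC-MS/MS. Bidirectional fit vs DMSO.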

[5] = CEETOX_H295R_PROG: CeeTox H295R High-throughput Steroidogenesis Assay for Progesterone (PROG) (AID 2283442); settings: actives raise or lower the signal;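 for AC50: human H295R adrenal cells primed with 10 µM forskolin before dosing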
Outline: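 H295R human adrenal cells were prestimulated with 10 uM forskolin for 48 h, then exposed to test chemical (0.1% DMSO final) for 48 h. Medium progesterone was MTBE-extracted and quantified by HPLC-MS/MS, with bidirectional fitting against DMSO.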

[6] = read-out: Tumor necrosis factor receptor superfamily member 6 (Homo sapiens) (UniProt P25445); test: LTEA_HepaRG_FAS: Life Technologies and Expression Analysis (LTEA) Assay for Fas cell surface death receptor (FAS) using HepaRG (AID 2283447); settings: mRNA level, 48 h; actives raise or lower the signal
Outline: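 FAS transcript level was measured by TaqMan qRT-PCR against three housekeeping genes after 48 h chemical exposure. Cells were HepaRG, 0.5% DMSO vehicle, with a top concentration of 100 uM and half-log dilutions over eight points, in duplicate.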

[7] = read-out: Fatty acid synthase (Homo sapiens) (UniProt P49327); test: LTEA_HepaRG_FASN: Life Technologies and Expression Analysis (LTEA) Assay for Fatty Acid Synthase (FASN) using HepaRG (AID 2283448); settings: mRNA level, 48 h; actives raise or lower the signal
Outline: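 Transcript-level assay: HepaRG liver cells are treated for 48 h across an eight-point range topping at 100 uM, and FASN mRNA, normalized to three housekeeping genes, is compared with DMSO controls in both directions.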

[8] = read-out: Cyclin D2 (CCND2), CCND2 (gene 894); test: LTEA_HepaRG_CCND2: Life Technologies and Expression Analysis (LTEA) Assay for Cyclin D2 (CCND2) using HepaRG (AID 2283449); settings: mRNA level, 48 h; actives raise or lower the signal
Outline: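 Read-out is CCND2 mRNA level measured by qRT-PCR in human HepaRG liver cells and normalised to three housekeeping genes. Chemicals were applied for 48 h at up to 100 uM, with gain or loss fitted relative to 0.5% DMSO.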

[9] = read-out: Cyclin D1 (CCND1), CCND1 (gene 595); test: LTEA_HepaRG_CCND1: Life Technologies and Expression Analysis (LTEA) Assay for Cyclin D1 (CCND1) using HepaRG (AID 2283451); settings: mRNA level, 48 h; actives raise or lower the signal;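 for AC50: TaqMan qRT-PCR transcript level normalised to ACTB GAPDH and POLR2A housekeeping genes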
Outline: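 Differentiated human HepaRG cells in serum-free induction medium were exposed 48 h to eight half-log concentrations up to 100 uM in 0.5% DMSO; mRNA quantified by TaqMan qRT-PCR, normalized to ACTB, GAPDH, POLR2A, fitted bidirectionally versus DMSO.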

[10] = read-out: catalase (CAT), CAT (gene 847); test: LTEA_HepaRG_CAT: Life Technologies and Expression Analysis (LTEA) Assay for catalase (CAT) using HepaRG (AID 2283452); settings: mRNA level, 48 h; actives raise or lower the signal;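 for AC50: TaqMan qRT-PCR signal normalized to ACTB GAPDH and POLR2A housekeeping genes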
Outline: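 Expression of CAT was quantified by TaqMan qRT-PCR with ACTB/GAPDH/POLR2A normalization after 48 h chemical exposure of HepaRG. Eight-point half-log series, top 100 uM, in 0.5% DMSO; gain or loss fitted against vehicle.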

[11] = read-out: flavin-containing dimethylaniline monooxygenases 3 (FMO3), FMO3 (gene 2328); test: LTEA_HepaRG_FMO3: Life Technologies and Expression Analysis (LTEA) Assay for flavin-containing dimethylaniline monooxygenases 3 (FMO3) using HepaRG (AID 2283453); settings: mRNA level, 48 h; actives raise or lower the signal;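 for AC50: FMO3 transcript by TaqMan qRT-PCR normalized to ACTB GAPDH and POLR2A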
Outline: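 HepaRG, 48 h exposure, 8-pt half-log series from 100 uM, 0.5% DMSO vehicle, duplicates; FMO3 transcript by Fluidigm TaqMan qRT-PCR, housekeeping-normalized; gain/loss fit vs DMSO.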

[12] = read-out: Cytochrome P450 (CYP1A1), CYP1A1 (gene 1543); test: LTEA_HepaRG_CYP1A1: Life Technologies and Expression Analysis (LTEA) Assay for Cytochrome P450 (CYP1A1) using HepaRG (AID 2283454); settings: mRNA level, 48 h; actives raise or lower the signal
Outline: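 Differentiated HepaRG cells in serum-free induction medium were exposed in duplicate for 48 h to eight half-log concentrations up to 100 uM in 0.5% DMSO. CYP1A1 mRNA was quantified by TaqMan qRT-PCR, normalized to ACTB, GAPDH and POLR2A.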

[13] = read-out: CFLAR gene, CFLAR (gene 8837); test: LTEA_HepaRG_CFLAR: Life Technologies and Expression Analysis (LTEA) Assay for CFLAR gene using HepaRG (AID 2283455); settings: mRNA level, 48 h; actives raise or lower the signal
Outline: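 HepaRG, 48 h exposure, 8-pt conc-response (100 uM top, half-log), 0.5% DMSO vehicle, duplicates. CFLAR expression by qRT-PCR; ACTB/GAPDH/POLR2A normalization; gain or loss fit vs DMSO baseline.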

[14] = read-out: Forkhead box O1 (FOXO1), FOXO1 (gene 2308); test: LTEA_HepaRG_FOXO1: Life Technologies and Expression Analysis (LTEA) Assay for Forkhead box O1 (FOXO1) using HepaRG (AID 2283456); settings: mRNA level, 48 h; actives raise or lower the signal
Outline: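 Readout is FOXO1 transcript level by multiplexed qRT-PCR against three housekeeping genes, curve-fitted in both directions relative to 0.5% DMSO vehicle. Human HepaRG cultures received chemicals for 48 h, up to 100 uM in half-log steps.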

[15] = CEETOX_H295R_11DCORT: CeeTox H295R High-throughput Steroidogenesis Assay for 11-Deoxycortisol (11DCORT) (AID 2283432); settings: actives raise or lower the signal
Outline: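 H295R cells; 10 uM forskolin prestim 48 h; compound in 0.1% DMSO 48 h; media extracted with MTBE; 11-deoxycortisol by LC-MS/MS, 7-point standard curve; gain/loss vs DMSO baseline; viability by MTT in same wells.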

[16] = CEETOX_H295R_ANDR: CeeTox H295R High-throughput Steroidogenesis Assay for Androstenedione (ANDR) (AID 2283436); settings: actives raise or lower the signal
Outline: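 Read-out is androstenedione secreted into medium, measured by tandem mass spectrometry after liquid-liquid extraction. Cells were H295R, dosed for 48 h per modified OECD 456; activity fitted in both directions relative to DMSO.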

[17] = CEETOX_H295R_CORTIC: CeeTox H295R High-throughput Steroidogenesis Assay for Corticosterone (CORTIC) (AID 2283437); settings: actives raise or lower the signal;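 note: corticosterone secreted into medium quantified by mass spectrometry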
Outline: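 Corticosterone secreted into medium is measured by reverse-phase HPLC with tandem MS following liquid-liquid extraction. Cells are forskolin-stimulated (10 uM, 48 h) before 48 h test exposure; activity fitted in both directions against DMSO.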

[18] = CEETOX_H295R_CORTISOL: CeeTox H295R High-throughput Steroidogenesis Assay for Cortisol (AID 2283438); settings: actives raise or lower the signal;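 note: cortisol secreted into medium quantified by LC-MS/MS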
Outline: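 Human adrenocortical H295R cells (passage ≤10) received test chemicals for 48 h after forskolin priming. Secreted cortisol was measured by LC-MS/MS.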

[19] = read-out: Cyclin Dependent Kinase Inhibitor 1A (CDKN1A), CDKN1A (gene 1026); test: LTEA_HepaRG_CDKN1A: Life Technologies and Expression Analysis (LTEA) Assay for Cyclin Dependent Kinase Inhibitor 1A (CDKN1A) using HepaRG (AID 2283450); settings: mRNA level, 48 h; actives raise or lower the signal
Outline: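 Differentiated human HepaRG cells, pre-cultured 48 h, were exposed in duplicate for 48 h in serum-free induction medium to eight half-log concentrations up to 100 uM (0.5% DMSO). CDKN1A mRNA was measured by qRT-PCR, normalized to ACTB/GAPDH/POLR2A, bidirectionally fitted versus DMSO.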

[20] = CEETOX_H295R_TESTO: CeeTox H295R High-throughput Steroidogenesis Assay for Testosterone (TESTO) (AID 2283457); settings: actives raise or lower the signal
Outline: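 H295R human adrenal cells in DMEM/F12 with ITS+ and Nu-Serum, exposed to chemicals for 48 h. Testosterone in medium measured by MTBE extraction, reverse-phase HPLC-MS/MS; bidirectional fit versus DMSO baseline. MTT viability checked in same wells.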

Measured: AC50

Chain of Fatty acid synthase (Homo sapiens) (P49327 whole entry, looked up): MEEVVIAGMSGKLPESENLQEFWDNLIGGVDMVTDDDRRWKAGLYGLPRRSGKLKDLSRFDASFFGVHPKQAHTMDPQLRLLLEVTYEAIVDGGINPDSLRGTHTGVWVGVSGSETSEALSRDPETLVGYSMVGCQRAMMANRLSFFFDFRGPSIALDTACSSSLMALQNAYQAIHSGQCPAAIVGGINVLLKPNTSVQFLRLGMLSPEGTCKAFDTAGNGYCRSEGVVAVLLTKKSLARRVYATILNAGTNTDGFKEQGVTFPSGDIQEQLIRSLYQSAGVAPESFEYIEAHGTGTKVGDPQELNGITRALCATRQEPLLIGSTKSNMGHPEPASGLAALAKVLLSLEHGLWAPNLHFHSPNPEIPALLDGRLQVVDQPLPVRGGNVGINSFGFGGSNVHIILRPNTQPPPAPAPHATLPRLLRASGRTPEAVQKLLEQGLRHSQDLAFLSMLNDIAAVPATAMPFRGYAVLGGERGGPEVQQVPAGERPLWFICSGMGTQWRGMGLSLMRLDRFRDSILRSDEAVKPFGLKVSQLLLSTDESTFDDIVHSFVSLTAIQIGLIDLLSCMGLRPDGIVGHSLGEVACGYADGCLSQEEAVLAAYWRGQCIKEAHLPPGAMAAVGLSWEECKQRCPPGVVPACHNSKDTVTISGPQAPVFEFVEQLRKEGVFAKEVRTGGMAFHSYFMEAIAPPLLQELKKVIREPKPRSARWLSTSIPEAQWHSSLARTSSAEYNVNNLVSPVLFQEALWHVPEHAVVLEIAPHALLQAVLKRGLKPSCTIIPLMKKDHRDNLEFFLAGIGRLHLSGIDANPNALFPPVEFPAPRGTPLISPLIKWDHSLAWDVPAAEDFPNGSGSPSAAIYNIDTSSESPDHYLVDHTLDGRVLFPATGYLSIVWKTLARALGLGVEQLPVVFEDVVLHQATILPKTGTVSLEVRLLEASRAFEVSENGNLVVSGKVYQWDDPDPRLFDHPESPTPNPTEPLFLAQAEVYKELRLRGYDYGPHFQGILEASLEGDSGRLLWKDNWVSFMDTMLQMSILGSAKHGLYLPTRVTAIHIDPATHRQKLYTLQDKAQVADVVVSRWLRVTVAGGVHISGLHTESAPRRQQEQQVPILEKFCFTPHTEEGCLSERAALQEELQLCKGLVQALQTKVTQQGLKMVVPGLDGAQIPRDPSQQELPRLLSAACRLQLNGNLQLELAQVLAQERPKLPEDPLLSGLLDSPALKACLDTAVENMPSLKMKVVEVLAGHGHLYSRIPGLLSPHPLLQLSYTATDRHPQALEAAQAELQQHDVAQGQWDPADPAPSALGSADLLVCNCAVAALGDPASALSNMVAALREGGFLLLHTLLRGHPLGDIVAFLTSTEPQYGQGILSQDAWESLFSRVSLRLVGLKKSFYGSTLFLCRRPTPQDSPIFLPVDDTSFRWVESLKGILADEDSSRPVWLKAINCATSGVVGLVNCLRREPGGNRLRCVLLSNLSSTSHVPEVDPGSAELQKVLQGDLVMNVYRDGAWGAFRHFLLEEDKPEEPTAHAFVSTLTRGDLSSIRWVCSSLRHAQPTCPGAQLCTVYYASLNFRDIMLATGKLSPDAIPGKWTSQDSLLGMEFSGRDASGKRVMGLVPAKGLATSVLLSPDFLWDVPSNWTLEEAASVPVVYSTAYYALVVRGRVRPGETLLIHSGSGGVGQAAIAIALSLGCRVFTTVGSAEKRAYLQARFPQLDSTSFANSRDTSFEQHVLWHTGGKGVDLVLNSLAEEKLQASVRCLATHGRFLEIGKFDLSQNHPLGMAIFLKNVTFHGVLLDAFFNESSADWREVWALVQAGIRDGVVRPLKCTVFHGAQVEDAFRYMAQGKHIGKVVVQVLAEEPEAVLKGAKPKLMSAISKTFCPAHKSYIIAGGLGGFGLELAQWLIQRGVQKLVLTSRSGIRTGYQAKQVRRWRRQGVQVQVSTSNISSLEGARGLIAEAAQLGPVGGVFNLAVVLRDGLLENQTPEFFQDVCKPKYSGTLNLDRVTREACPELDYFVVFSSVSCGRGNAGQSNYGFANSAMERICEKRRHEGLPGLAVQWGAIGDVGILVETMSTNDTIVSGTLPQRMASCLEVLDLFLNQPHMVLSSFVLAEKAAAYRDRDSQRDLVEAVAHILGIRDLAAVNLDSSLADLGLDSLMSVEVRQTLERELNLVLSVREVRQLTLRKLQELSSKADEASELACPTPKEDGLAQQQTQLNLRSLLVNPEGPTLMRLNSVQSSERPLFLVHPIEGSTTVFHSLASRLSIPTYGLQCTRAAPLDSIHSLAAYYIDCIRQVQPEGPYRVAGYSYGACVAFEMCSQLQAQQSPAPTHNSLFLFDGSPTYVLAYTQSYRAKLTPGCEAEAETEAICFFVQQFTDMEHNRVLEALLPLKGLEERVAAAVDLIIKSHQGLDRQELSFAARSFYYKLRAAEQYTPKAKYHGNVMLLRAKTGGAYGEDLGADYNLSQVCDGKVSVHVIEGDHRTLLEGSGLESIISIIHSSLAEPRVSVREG

CC#C[C@]1(O)CC[C@H]2[C@@H]3CCC4=CC(=O)CCC4=C3[C@@H](c3ccc(N(C)C)cc3)C[C@@]21C
active: [2] 0.218 µM | [5] 3.9 µM | [6] 22 µM | [7] 4.54 µM | [9] 86.2 µM | [10] 34.2 µM | [11] 33.4 µM | [12] 50 µM | [14] 3.33 µM
inactive: [1] | [3] | [4] | [8] | [13]

CCC(=C(c1ccc(O)cc1)c1ccc(OCCN(C)C)cc1)c1ccccc1
active: [12] 93.3 µM | [13] 97.3 µM | [14] 82.6 µM
not listed: [3] | [4] | [6]
inactive: all other assays above

CCc1nn(C2CCCCC2)c2cc(C3(C#N)CCC(C(=O)O)CC3)ccc12 (centres undefined)
active: [9] 19.5 µM | [10] 77.2 µM | [11] 83.7 µM | [12] 14.4 µM | [13] 8.95 µM | [14] 86 µM
not listed: [6] | [7] | [16] | [19] | [20]
inactive: all other assays above

CCC(C)(C)C1CCC(O)CC1 (centres undefined)
inactive: [6] | [7] | [8] | [19] | [9] | [10] | [11] | [12] | [13] | [14]

CCCCCCCCCCCCCCCS(=O)(=O)Oc1ccccc1
active: [1] 5.88 µM | [2] 5.48 µM | [5] 4.08 µM | [12] 11.4 µM
not listed: [7] | [16] | [19] | [20]
inactive: all other assays above

O=[N+]([O-])c1ccc(O)cc1
inactive: [1] | [5] | [7] | [8] | [9] | [10] | [11] | [12] | [13] | [14]
active: [2] 27.3 µM | [12] 78.2 µM
